# This is a sample that favours compounds with a hit; in the whole collection about 3.4% have one here.
# GPR151 activ: activates the human receptor GPR151. 1% of 650,000 active. PathHunter beta-arrestin GPR151 cells, luminescence. Q8TDV0. activation, % at 11.2 µM; in the data active means activation above about 4.9%;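 further: 0% = median of compound wells and 100% = cells with positive control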
# Target sequence (Q8TDV0 whole entry, looked up): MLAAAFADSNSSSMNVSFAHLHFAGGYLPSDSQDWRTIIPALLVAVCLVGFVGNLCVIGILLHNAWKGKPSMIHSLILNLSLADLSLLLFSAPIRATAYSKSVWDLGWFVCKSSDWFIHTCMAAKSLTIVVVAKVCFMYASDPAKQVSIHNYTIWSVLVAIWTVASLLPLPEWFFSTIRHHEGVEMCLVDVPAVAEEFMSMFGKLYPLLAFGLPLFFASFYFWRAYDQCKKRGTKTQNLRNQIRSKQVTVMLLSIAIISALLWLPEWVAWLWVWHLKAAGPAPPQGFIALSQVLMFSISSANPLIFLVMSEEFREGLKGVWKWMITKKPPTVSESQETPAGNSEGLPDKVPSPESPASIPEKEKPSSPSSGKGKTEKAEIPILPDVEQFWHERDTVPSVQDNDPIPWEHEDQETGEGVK
# FBW7 activator: human FBW7 E3 ligase activation, primary screen. 0.13% of 650,000 active. Q969H0. AID 1259310. normalized activity (activation), % at 26.1 µM. AlphaScreen FBW7–phospho-cyclin E peptide binding, activator screen; in the data active means normalized activity above about 1.9%;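 further: purified mutant Fbw7 with reduced substrate affinity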
# TEAD-YAP block: TEAD-YAP interaction inhibition | 1.4% of 640,000 active | inhibition, % at 9.12 µM | HEK-TIYL cells, TEAD-Gal4/YAP UAS-luciferase luminescence; in the data active means inhibition above about 32%;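 further: 0% = median of test compound wells and 100% = reference inhibitor wells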
# MITF primary: inhibitors of human MITF; AID 1259374; inhibition, % at 2.6 µM; AlphaScreen MITF homodimerization, bead proximity signal; 0.91% of 650,000 active; in the data active means inhibition above about 50%;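 further: 0% = vehicle wells with protein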
# MITF confirm: human MITF inhibition, confirmation. shares compounds with MITF primary. AlphaScreen MITF homodimerization, biotin/His-MITF beads. inhibition, % at 2.6 µM. 16% of 4,700 active. AID 1259372;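 active means inhibition above a cutoff derived from the DMSO control wells, cut at about 28% in these data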;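 further: 0% = MITF dimer wells with DMSO only; inhibitors lower the bead chemiluminescence by keeping MITF from dimerizing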
# AS interf DR: AlphaScreen optical interference, dose response counter-screen | IC50, µM | shares compounds with MITF primary | AID 1259373 | AlphaScreen optical interference counterscreen, cell-free | 6% of 480 active; call rule not given here
# AlphaScreen intf2: optically interferes with AlphaScreen signal; shares compounds with MITF primary; LysRS AlphaScreen counterscreen, signal interference, triplicate; inhibition, % at 2.6 µM; 7.6% of 4,700 active;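 active means inhibition above a cutoff derived from the DMSO control wells, cut at about 30% in these data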
# Starred values were filed as active, the others as inactive; . = no result given.
SMILES,GPR151 activ,FBW7 activator,TEAD-YAP block,MITF primary,MITF confirm,AlphaScreen intf2,others
COc1ncc(-c2cnc3ccc(NC4CCOCC4)nn23)c(OC)n1,1,0,-17,68*,12,26,
COc1ccc(/C=C/C(=O)c2cccc(OC)c2)cc1,-1,0,-16,-1,.,.,
CN(CC(=O)Nc1c2c(nc3ccccc13)N(C)CC2)Cc1ccccc1,4,0,22,65*,-6,-7,
COc1ccc(C(=O)N2CCN(Cc3ccccc3Br)CC2)cc1,0,0,3,59*,1,8,
Fc1ccc2c(c1)nc(N1CCCCC1)c1nccn12,-1,0,-10,-5,.,.,
COC(=O)C(NC(=O)c1ccccc1OC)(Nc1sc2c(c1C#N)CCC(C(C)(C)C)C2)C(F)(F)F (stereo not given),0,0,-1,6,.,.,
COc1ccc(NC(=O)Cn2c(-n3nc(C)cc3C)nc(C)cc2=O)cc1,-1,-1,-11,0,.,.,
CSc1ccc(C2C(C(=O)OCc3ccccc3)=C(C)NC3=C2C(=O)CCC3)cc1 (stereo not given),0,0,0,1,.,.,
O=C(CN1CCN(Cc2nc(-c3cccs3)cs2)CC1)N1CCc2ccccc21,-1,0,-4,58*,-8,2,
C1=CC2CC1CC2CN1CCN(Cc2ccc3c(c2)OCO3)CC1 (stereo not given),-1,0,-17,58*,-5,-3,
O=C1Nc2ccccc2/C1=C/C=C/c1ccco1,1,0,-66,8,.,.,
Cc1cn2c(=O)c(C(=O)N(C)Cc3ccccc3)cnc2s1,-1,0,7,10,.,.,
CC1CCCC(N2CCN(Cc3ccc(F)cc3)CC2)C1 (stereo not given),0,0,-39,74*,4,4,
O=C1OC(c2ccc(F)cc2)=N/C1=C\c1ccccc1C(F)(F)F,0,0,-7,13,.,.,
COc1cccc(CN2CCN(C(=O)c3cccnc3)CC2)c1,1,0,6,70*,15,-6,
O=C(NCC1Cc2cc(Cl)cc(-c3cnccn3)c2O1)C1=CCCCC1 (stereo not given),1,0,0,12,.,.,
CCOc1ccc(C2C(C(=O)OC)=C(C)NC3=C2C(=O)CC(c2ccc(OC)c(OC)c2)C3)cc1 (stereo not given),0,0,-11,0,.,.,
COc1ccc(C(=O)NCC(=O)NCC(=O)OCc2ccccc2)cc1,1,0,5,54*,8,6,
O=C(NC1CCS(=O)(=O)C1)c1ccccc1Br (stereo not given),1,0,-5,51*,10,-6,
O=C(CN1CCN(Cc2nc(-c3ccco3)cs2)CC1)N1CCCC1,0,-1,-4,60*,9,5,
Clc1cc(Br)ccc1OCCN1CCNCC1,0,0,-9,57*,-158,-3,
c1coc(CNc2ccc3ncc(-c4ccco4)n3n2)c1,0,2,0,56*,84*,19,AS interf DR=>6.5
Cc1[nH]c(=O)[nH]c1C(=O)CCCCC(=O)OCC(=O)Oc1ccc2ccccc2c1,1,-1,-6,112*,111*,98*,
O=S(=O)(c1ccc(F)cc1)c1nc(-c2ccc(F)cc2)oc1NCCCn1ccnc1,0,0,-5,-3,.,.,
CCC(CC)CN1CCc2nnc(C3CCCO3)n2CC1 (stereo not given),-1,0,-4,2,.,.,
SMILES,GPR151 activ,FBW7 activator,TEAD-YAP block,MITF primary,MITF confirm,AlphaScreen intf2,others
CC(C)NC(=O)C1CCN(Cc2ccc(Cl)c(Cl)c2)CC1,0,1,-2,51*,-14,1,
CC1=NN(c2nnc(C)c(=O)[nH]2)C(=O)C1,-1,0,7,103*,83*,100*,
OC[C@H]1OC([S-])[C@H](O)[C@@H](O)[C@@H]1O.[Au+] (stereo not given in full),0,0,15,86*,73*,0,AS interf DR=>6.5
O=C(NCc1cccs1)c1ccc(OCc2ccc3ccccc3n2)cc1,0,0,-20,4,.,.,
COc1ccc(CN2CCN(C3CCCC(C)C3)CC2)c(OC)c1OC (stereo not given),2,0,-6,54*,9,13,
COc1ccc(OC)c(CN2CCC(C(=O)NCCc3ccccc3)CC2)c1,0,0,0,-9,.,.,
Cc1cc(OCCn2ccnc2)cc(C(C)C)c1,0,0,-5,57*,5,-1,
O=C(Nc1nc(-c2ccccc2)cs1)c1ccccc1[N+](=O)[O-],2,0,6,8,.,.,
CCCCSc1nnc2c(n1)OC1(Nc3ccccc3-2)C(=O)Nc2ccc(F)cc21 (stereo not given),-1,0,-4,16,.,.,
